High-throughput results as filed in PubChem.
Sm TGR block – blocks Schistosoma mansoni thioredoxin glutathione reductase; Q962Y6; purified TGR, DTNB reduction, TNB absorbance 405 nm; Potency, µM (highest dose often 114 µM), inactives show top-dose activity change, negative = inhibition, usual class: inhibitors; hit rate 3% among 360,000; AID 485364; note: % is set by controls: 0 for no effect and ±100 for the full control effect; nearly all actives have a fitted effect of over 60% in size
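First, TGR (20 nM dispensed) and NADPH were mixed with compound. Second, a 15 min room-temperature incubation followed. Third, further NADPH and then DTNB were added to start the reaction. Finally, TNB absorbance was monitored kinetically.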
AmpC inh detg – blocks E. coli AmpC beta-lactamase in detergent assay; AmpC hydrolysis of nitrocefin, absorbance 480 nm, 0.01% Triton; hit rate 0.041% among 370,000; Potency, µM (doses to about 114 µM), for inactives: at the highest dose activity change, negative = inhibition, most hits filed as inhibitors; P00811;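 note: 0% = no-compound wells and -100% = no-enzyme wells; nearly all actives have a fitted effect of over 25% in size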
Target sequence (P00811 whole entry, looked up): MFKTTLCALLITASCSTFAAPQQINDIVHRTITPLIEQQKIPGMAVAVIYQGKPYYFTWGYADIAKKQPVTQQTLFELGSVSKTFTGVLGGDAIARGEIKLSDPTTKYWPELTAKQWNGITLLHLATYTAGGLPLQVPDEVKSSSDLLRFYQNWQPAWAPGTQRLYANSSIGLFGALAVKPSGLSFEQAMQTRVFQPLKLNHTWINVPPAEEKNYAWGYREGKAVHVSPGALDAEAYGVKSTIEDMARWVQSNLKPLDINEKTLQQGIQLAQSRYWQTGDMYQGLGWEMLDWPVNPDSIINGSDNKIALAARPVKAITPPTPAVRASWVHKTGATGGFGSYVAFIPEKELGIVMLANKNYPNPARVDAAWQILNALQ
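20 mM phosphate pH 7.0 + 0.01% (detergent screen) or 0.0001% Triton X-100; 5.3 nM AmpC reagent; cpd preinc 15 min RT; nitrocefin (800 uM stock) to start; A480 q20 s × 4 min; Activity was normalised to no-enzyme and no-compound control wells.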
AmpC no deterg – inhibitors of E. coli AmpC beta-lactamase without detergent | P00811 | AmpC nitrocefin hydrolysis, absorbance 480 nm, 0.0001% Triton | Potency, µM (doses to about 57.1 µM), without a hit: at the top dose activity change, negative = inhibition, hits mostly inhibitors | hit rate 0.52% among 330,000;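 note: plate controls were no compound for no effect and no enzyme for full effect; nearly all actives have a fitted effect of over 20% in size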
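AmpC (5.3 nM in the dispensed reagent) in 20 mM phosphate pH 7.0 with 0.01% (detergent screen) or 0.0001% Triton X-100 was preincubated with compounds for 15 min at room temperature. Nitrocefin was then added from an 800 uM solution, and hydrolysis was followed at 480 nm.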
SARS PLpro yeast – SARS-CoV PLP inhibition in yeast; Potency, µM (titrated, usually from 32.9 µM), for inactives: at the highest dose activity, positive = growth rescue, most hits filed as activators; S. cerevisiae expressing SARS-CoV PLpro, growth rescue; hit rate 0.19% among 330,000; calls by dose curve; note: 0% is about no effect; nearly all actives have a fitted effect of over 55% in size
Pf growth 96h – P. falciparum growth inhibition at 96 hours. P. falciparum luciferase reporter growth, 96 h. Potency, µM (doses to about 28.7 µM), inactives show at the highest dose activity change, negative = inhibition, most hits filed as inhibitors. hit rate 6.9% among 320,000. AID 504834; note: % is set by controls: 0 for no effect and ±100 for the full control effect
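Two-generation exposure (96 h) targets delayed-death phenotype. Reporter parasites carrying integrated firefly luciferase, in red cells at 2% hematocrit and 0.05% parasitemia final, kept at 37 C, 5% CO2; luminescence loss indicates inhibition.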
Pf growth 48h – P. falciparum growth inhibition at 48 hours (one generation); hit rate 5.9% among 310,000; P. falciparum luciferase growth in erythrocytes, 48 h; AID 504832; Potency, µM (top dose mostly 28.7 µM), without a hit: at the top dose activity change, negative = inhibition, hits mostly inhibitors; note: % is set by controls: 0 for no effect and ±100 for the full control effect
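Erythrocytes infected with P. falciparum carrying an integrated firefly luciferase reporter (2% hematocrit, 0.1% parasitemia final) were exposed to compounds in RPMI 1640 with 0.5% Albumax at 37 C, 5% CO2. Growth inhibition was scored as reduced luminescence.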
* marks the source's active call; other numbers are inactive results; [ ] = another dose, or the depositor's remark. Compounds with a hit are over-represented: about 12% of the library has one in this group of screens. Unless noted, calls come from the whole dose curve; as a rule, active = well fitted curve in the direction sought with a large enough effect; inconclusive = small, poorly fitted or top-dose-only effect, or another doubt; inactive = no such curve, though single readings can be large; an effect the other way counts as inactive or inconclusive. Potency is the fitted concentration of half-maximal effect.

`O=C(O)C1=C[C@@H](c2ccc(Br)cc2)C[C@@H](OCc2ccc(CO)cc2)O1` gave Sm TGR block 40µM*, AmpC inh detg -2%, AmpC no deterg -18%, SARS PLpro yeast -1%, Pf growth 96h 17% and Pf growth 48h 5%.
For Fc1ccc([C@@H]2Nc3ccccc3[C@@H]3C=CC[C@@H]32)cc1 the results were Sm TGR block 5.6µM* and AmpC inh detg 10%.
`O=c1c2cccnc2n(Cc2ccccc2F)c(=O)n1Cc1ccc(F)cc1` gave Sm TGR block 3% and AmpC inh detg 22%.
For CNC(=O)c1cnc2sc(N3CCC(C)CC3)nn2c1=O the results were Sm TGR block 6% and AmpC inh detg -8%.
Screening O=C(CCCCCBr)N1CCC(CC2CC(c3cccc(Br)c3)=NO2)(C(=O)NCC2CCCCC2)CC1 (centres undefined) returned Sm TGR block -2%, AmpC inh detg 9%, AmpC no deterg 219%, SARS PLpro yeast -8%, Pf growth 96h 5.2µM* and Pf growth 48h inconclusive.
`COc1ccc(-c2cc(C(=O)Nc3cc(Br)ccc3O)no2)cc1` gave Sm TGR block 3%, AmpC inh detg -2%, AmpC no deterg 5%, SARS PLpro yeast -1%, Pf growth 96h -1% and Pf growth 48h 10µM*.
For Cc1ccc(N(CCC#N)C(=O)CCl)cc1C the results were Sm TGR block 18µM*, AmpC inh detg 3%, AmpC no deterg -18%, SARS PLpro yeast -3%, Pf growth 96h inconclusive and Pf growth 48h 9.3µM*.
For CC(=O)c1ccc(NC(=O)c2ccc(NC(=O)c3ccco3)cc2)cc1 the results were Sm TGR block 17%, AmpC inh detg -4%, AmpC no deterg 59%, SARS PLpro yeast -4%, Pf growth 96h inconclusive and Pf growth 48h -30%.
CC(C)C[C@H](NC(=O)c1nc[nH]c1C(=O)NC1CCN(C(=O)OC(C)(C)C)CC1)C(=O)OCc1ccccc1 was read as Sm TGR block 1%, AmpC inh detg 13%, AmpC no deterg 96%, SARS PLpro yeast -1%, Pf growth 96h 12µM* and Pf growth 48h inconclusive.
`Cc1cc(=O)oc2cc(OCC(=O)OCC(=O)NC3CC3)ccc12` gave Sm TGR block 10%, AmpC inh detg -8%, AmpC no deterg -13%, SARS PLpro yeast 3%, Pf growth 96h inconclusive and Pf growth 48h 33%.
Cc1ccc(CCNC(=O)c2ccc(CSCc3ccccc3C)o2)cc1 was read as Sm TGR block -8% and AmpC inh detg 12%.
`CSCc1cc(N(C)c2ccccc2)nc(-c2ccccn2)n1` gave Sm TGR block -1%, AmpC inh detg -2%, AmpC no deterg 14%, SARS PLpro yeast -5%, Pf growth 96h inconclusive and Pf growth 48h -6%[0.00184 µM].
O=C(COC(=O)CCN1C(=O)c2cccc([N+](=O)[O-])c2C1=O)NCc1ccccc1 was read as Sm TGR block 79µM*, AmpC inh detg -16%, AmpC no deterg 2%, SARS PLpro yeast 1%, Pf growth 96h 31% and Pf growth 48h 383%.
COc1cccc(-c2nc(NC(C)(C)C)c3ccccc3n2)c1O was read as Sm TGR block -8%, AmpC inh detg inconclusive, AmpC no deterg 0%, SARS PLpro yeast -7%, Pf growth 96h inconclusive and Pf growth 48h 10µM*.
For Nc1ccn([C@@H]2O[C@H](CO)[C@H](O)C2(F)F)c(=O)n1 the results were Pf growth 96h 1.5µM* and Pf growth 48h 1.9µM*.
For CNc1ccc(S(=O)(=O)NCC(=O)OCC(=O)Nc2cccc(Cl)c2Cl)cc1[N+](=O)[O-] the results were Sm TGR block -6%, AmpC inh detg -4%, AmpC no deterg 25µM*, SARS PLpro yeast -8%, Pf growth 96h 2% and Pf growth 48h -7%.
COc1ccc(Cl)cc1NC(=O)Cn1cc(S(=O)(=O)Cc2cccc(Cl)c2)c2ccccc21 was read as Sm TGR block 5% and AmpC inh detg 22%.
`Cc1ccc(S(=O)(=O)NNC(=O)c2ccc(F)cc2)cc1` gave Sm TGR block 1%, AmpC inh detg 2%, AmpC no deterg -8%, SARS PLpro yeast 7%, Pf growth 96h -17% and Pf growth 48h 1%.
`O=C(CSc1nnc(-c2cccs2)o1)Nc1cccc(S(=O)(=O)N2CCCCC2)c1` gave Sm TGR block -2%, AmpC inh detg -4%, AmpC no deterg -36%, SARS PLpro yeast 6%, Pf growth 96h 15µM* and Pf growth 48h inconclusive.
CCOC(=O)CS(=O)(=O)c1ccc(O)cc1 was read as Sm TGR block -2%, AmpC inh detg -14%, AmpC no deterg -15%, SARS PLpro yeast -1%, Pf growth 96h inconclusive and Pf growth 48h -6%[5.75 µM].
`CC1=C(C(=O)Nc2cccnc2)C(c2ccc(F)cc2)n2nc(-c3cccc(C)c3)nc2N1` (centres undefined) gave Sm TGR block 1% and AmpC inh detg 3%.
For O=C(O)/C=C/C(=O)Nc1ccc2c(c1)C(=O)c1ccccc1C2=O the results were Sm TGR block 50µM*, AmpC inh detg 2%, AmpC no deterg -13%, SARS PLpro yeast -3%, Pf growth 96h 12% and Pf growth 48h 29%.
Screening Cc1ccc(S(=O)(=O)CC(=O)N(CCCN2CCOCC2)c2nc3c(F)cccc3s2)cc1 returned Sm TGR block 0%, AmpC inh detg inconclusive, AmpC no deterg 87%, SARS PLpro yeast -3%, Pf growth 96h 32% and Pf growth 48h 19%.
`CC(C)n1ncc2c(C(=O)Nc3ccc(S(C)(=O)=O)cc3)cc(C3CC3)nc21` gave Sm TGR block -13%, AmpC inh detg -4%, AmpC no deterg 18%, SARS PLpro yeast -16%, Pf growth 96h inconclusive and Pf growth 48h inconclusive.
CCCCC(=O)N/N=C/c1ccc(N2CCOCC2)c([N+](=O)[O-])c1 was read as Sm TGR block -21%, AmpC inh detg 0%, AmpC no deterg -22%, SARS PLpro yeast 20%, Pf growth 96h inconclusive and Pf growth 48h -5%.
`CCCCNC(=O)c1cnc2sc(N3CCCCCC3)nn2c1=O` gave Sm TGR block 5% and AmpC inh detg 22%.
